Data from PubChem BioAssay (NCATS).
Several values for one entry are separate records, joined by “and”; a condition that tells them apart may be missing. Equal values may be shown once. Inconclusive results are not listed. A call without a number means that no potency is given here. A structure can be active in one record and inactive in another. Activity calls are given as the source filed them. Unless noted, calls follow the shape of the dose curve; as a rule, active = well fitted curve in the direction sought with a large enough effect; inconclusive = small, poorly fitted or top-dose-only effect, or another doubt; inactive = no such curve, though single readings can be large; an effect the other way counts as inactive or inconclusive.

Assays:
[1] = target: Alpha-galactosidase (Coffea arabica) (UniProt Q42656); assay: Counterscreen for Glucocerebrosidase Inhibitors: qHTS Assay for Coffee Bean alpha-Galactosidase at pH 5.9 (AID 998); details: coffee bean alpha-galactosidase enzyme assay; series mostly up to 76.9 µM
Chain of Alpha-galactosidase (Coffea arabica) (Q42656 whole entry, looked up): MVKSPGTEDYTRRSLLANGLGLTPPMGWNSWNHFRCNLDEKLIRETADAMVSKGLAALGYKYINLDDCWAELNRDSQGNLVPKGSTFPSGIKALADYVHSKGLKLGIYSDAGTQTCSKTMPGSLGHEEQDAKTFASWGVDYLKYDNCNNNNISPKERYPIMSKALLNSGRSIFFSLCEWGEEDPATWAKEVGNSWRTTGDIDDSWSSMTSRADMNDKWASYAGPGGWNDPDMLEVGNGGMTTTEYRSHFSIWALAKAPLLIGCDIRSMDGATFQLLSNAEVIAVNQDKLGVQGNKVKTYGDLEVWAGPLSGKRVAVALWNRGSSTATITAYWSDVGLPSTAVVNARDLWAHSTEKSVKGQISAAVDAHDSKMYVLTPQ
Outline: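 In 50 mM citric acid pH 5.9 with 0.005% Tween-20, coffee bean enzyme hydrolyses 80 uM 4-MU alpha-D-galactopyranoside over 20 min at RT. Activity is normalized to controls; AC50 comes from Hill-modelled concentration-response data.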

[2] = qHTS Assay for Lipid Storage Modulators (AID 1519; calls by dose curve); details: Drosophila S3 cells, BODIPY lipid droplet/cell ratio, laser cytometry, cells loaded with oleic acid
Outline: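 Cells seeded at 5,000 per well were treated with compounds over a concentration series and loaded with oleic acid (400 uM, as added). Lipid droplet fluorescence (488 nm excitation, 500-530 nm channel) was read by laser-scanning cytometry and normalized to 20 uM Triacsin C.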

[3] = Cell Viability - LYMP2-020 (AID 986); details: series mostly up to 92.2 µM; also: nearly all actives have a fitted effect of over 55% in size; also: potency is read from the fitted curve at half-maximal effect
Outline: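 Cytotoxicity in qHTS format: luminescent ATP readout from CellTiter-Glo after 24 h compound exposure at 37 C in complete medium. LYMP2-020 lymphoblastoid cells were seeded at 2500/well; concentration-response data fitted to the Hill equation for AC50.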

[4] = Cell Viability - LYMP2-022 (AID 987); details: LYMP2-022 lymphoblastoid cell viability; series mostly up to 92.2 µM; also: nearly all actives have a fitted effect of over 55% in size; also: potency is read from the fitted curve at half-maximal effect
Outline: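 Cytotoxicity read as decreased cellular ATP (CellTiter-Glo luminescence, 30 min room temperature) after 24 hours compound exposure of 2500 lymphoblastoid LYMP2-022 cells/well at 37 C. Concentration-response data fitted with standard Hill equation for AC50.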

[5] = Cell Viability - LYMP2-024 (AID 988); details: LYMP2-024 lymphoblastoid cell viability; series mostly up to 92.2 µM; also: nearly all actives have a fitted effect of over 60% in size; also: potency is read from the fitted curve at half-maximal effect
Outline: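 Cytotoxicity was taken as a decrease in ATP (CellTiter-Glo luminescence) after 24 hr compound exposure at 37 C of LYMP2-024 lymphoblastoid cells, 2500 cells/well. Concentration-response data were fitted to the Hill equation to give AC50.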

[6] = Cell Viability - LYMP2-026 (AID 989); details: LYMP2-026 lymphoblastoid cell viability, qHTS; series mostly up to 92.2 µM; also: nearly all actives have a fitted effect of over 50% in size; also: potency is read from the fitted curve at half-maximal effect
Outline: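 Cytotoxicity read as ATP-dependent luminescence (CellTiter-Glo, 30 min room temperature) after 24 h compound treatment at 37 C. LYMP2-026 lymphoblastoid line seeded at 2500 cells/well; AC50 derived by standard Hill equation.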

[7] = Cell Viability - LYMP1-002 - Assay at 24 hr (AID 993); details: LYMP1-002 lymphoblastoid cells viability; series mostly up to 92.2 µM; also: potency is read from the fitted curve at half-maximal effect
Outline: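 qHTS cytotoxicity at 24 h: CellTiter-Glo ATP luminescence in lymphoblastoid line LYMP1-002 incubated with compound at 37 °C. Concentration-response modeled with the Hill equation for AC50; tetraoctylammonium bromide served as positive control.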

[8] = Cell Viability - LYMP1-002 - Assay at 40 hr (AID 994); details: LYMP1-002 lymphoblastoid cell viability; series mostly up to 92.2 µM; also: nearly all actives have a fitted effect of over 60% in size; also: potency is read from the fitted curve at half-maximal effect
Outline: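 Cytotoxicity was read as loss of cellular ATP (CellTiter-Glo luminescence) after 40 hr compound exposure at 37 C of 2500 LYMP1-002 lymphoblastoid cells per well. Concentration-response data were fitted with the standard Hill equation to give AC50.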

**Q.** Which results are given for `CN(C)C(=O)Oc1cccc([N+](C)(C)C)c1`?
**A.** outcome [1]: inactive; activity change, negative = inhibition ([2]; at 25.7 µM (top of the series)): -1.76% (inactive); activity change, negative = inhibition ([2]; at 57.5 µM (top of the series)): 8.87% (inactive); max response ([2]; measured here: cell count channel max response): 2.56% and -8.73%; max response ([2]; measured here: lipid channel max response): 2.57% and 1.95%

**Q.** Which Potency [3] does the source give for `CCCCCCCCCCCC[N+](C)(C)CCOc1ccccc1` here?
**A.** 39.8 µM (active)

**Q.** And the Potency [4]?
**A.** 39.8 µM (active)

**Q.** And the Potency [5]?
**A.** 39.8 µM (active)

**Q.** What about the Potency [6] of the same compound?
**A.** 39.8 µM (active)

**Q.** What about the Potency [7] of the same compound?
**A.** 7.94 µM (active)

**Q.** And the Potency [8]?
**A.** 31.6 µM (active)

**Q.** With `C[N+](C)(C)CCOC(=O)CCC(=O)OCC[N+](C)(C)C` as the compound, how does the outcome [1] read?
**A.** inactive

**Q.** With `Cc1ccc(N(CC2=NCCN2)c2cccc(O)c2)cc1` as the compound, how does the outcome [1] read?
**A.** inactive

**Q.** Which Potency [3] does the source give for `Oc1c(Br)cc(Br)cc1Br` here?
**A.** inactive

**Q.** What about the Potency [4] of the same compound?
**A.** inactive

**Q.** What about the Potency [5] of the same compound?
**A.** inactive

**Q.** And the Potency [6]?
**A.** inactive

**Q.** What about the Potency [7] of the same compound?
**A.** inactive

**Q.** And the Potency [8]?
**A.** inactive

**Q.** For `Oc1ccc(Cl)cc1Cc1cc(Cl)ccc1O`, which Potency [3] is on record?
**A.** 39.8 µM (active)

**Q.** What does the source list for `COP(=O)(OC)OC=C(Cl)Cl`?
**A.** Potency [3]: inactive; Potency [4]: inactive; Potency [5]: inactive; Potency [6]: inactive; Potency [7]: inactive; Potency [8]: 12.6 µM (active) and inactive

**Q.** For `CC1=C(C)C(=O)C(CCCCC#CCCCC#CCO)=C(C)C1=O`, which outcome [1] is on record?
**A.** inactive

**Q.** Which outcome [1] does the source give for `COc1cc2c(cc1OC)-c1cc(=Nc3c(C)cc(C)cc3C)n(C)c(=O)n1CC2` here?
**A.** inactive

**Q.** For `CCOC(=O)Nc1ccc(NCc2ccc(F)cc2)nc1N`, which outcome [1] is on record?
**A.** inactive

**Q.** For `NS(=O)(=O)c1cc2c(cc1Cl)NCNS2(=O)=O`, which outcome [1] is on record?
**A.** inactive

**Q.** What does the source list for `CN(C)C(=S)SSC(=S)N(C)C`?
**A.** Potency [3]: 0.398 µM (active); Potency [4]: 0.158 µM (active); Potency [5]: 0.251 µM (active); Potency [7]: 0.316 µM (active); Potency [8]: 3.98 µM (active)

**Q.** Which outcome [1] does the source give for `Oc1cc(O)c2c(c1)O[C@H](c1ccc(O)c(O)c1)[C@H](O)C2` here?
**A.** inactive

**Q.** For `Cn1c(=O)c2c(ncn2C)n(C)c1=O`, which outcome [1] is on record?
**A.** inactive

**Q.** With `C[C@@H]1C[C@@H]([C@H](O)CC2CC(=O)NC(=O)C2)C(=O)[C@@H](C)C1` as the compound, how does the Potency [3] read?
**A.** 0.794 µM (active)

**Q.** And the Potency [4]?
**A.** 794 nM (active) and 1 µM (active)

**Q.** What about the Potency [5] of the same compound?
**A.** 0.794 µM (active)

**Q.** And the Potency [6]?
**A.** 1 µM (active)

**Q.** And the Potency [7]?
**A.** inactive

**Q.** And the Potency [8]?
**A.** 1.26 µM (active) and inactive

**Q.** Which outcome [1] does the source give for `C[C@]12CCC(=O)C=C1CC[C@@H]1[C@@H]2C(=O)C[C@@]2(C)[C@H]1CC[C@]2(O)C(=O)CO` here?
**A.** inactive

**Q.** For `CNC[C@H](O)c1ccc(O)c(O)c1`, which outcome [1] is on record?
**A.** inactive

**Q.** Which outcome [1] does the source give for `CN(C)CCOC(c1ccccc1)c1ccccc1` here?
**A.** inactive

**Q.** What does the source list for `CNC(=O)Oc1cccc2ccccc12`?
**A.** Potency [3]: inactive; Potency [4]: inactive; Potency [5]: inactive; Potency [6]: inactive; Potency [7]: inactive; Potency [8]: inactive

**Q.** With `CCN(CC)CC(=O)Nc1c(C)cccc1C` as the compound, how does the outcome [1] read?
**A.** inactive

**Q.** With `Oc1ccc(Cl)cc1Sc1cc(Cl)ccc1O` as the compound, how does the Potency [3] read?
**A.** 39.8 µM (active)

**Q.** What about the Potency [8] of the same compound?
**A.** 50.1 µM (active)

**Q.** Which outcome [1] does the source give for `CCN(CC)CCOCCOC(=O)C1(c2ccccc2)CCCC1` here?
**A.** inactive

**Q.** For `CCC(=O)c1ccc2c(c1)N(CCCN(C)C)c1ccccc1S2`, which outcome [1] is on record?
**A.** inactive

**Q.** With `O=C(CCl)c1ccc(Cl)cc1Cl` as the compound, how does the Potency [3] read?
**A.** 5.01 µM (active)

**Q.** And the Potency [4]?
**A.** 2 µM (active)

**Q.** And the Potency [5]?
**A.** 2.51 µM (active)

**Q.** What about the Potency [6] of the same compound?
**A.** 6.31 µM (active)

**Q.** What about the Potency [7] of the same compound?
**A.** 15.8 µM (active)

**Q.** What about the Potency [8] of the same compound?
**A.** 25.1 µM (active)
